# Assay outcomes deposited in PubChem BioAssay by several laboratories.
# Bead autofluor: compound fluorescence in toxin protease inhibitor counterscreen; fluorescence intensity (no concentration beside the values); AID 624483; compound autofluorescence counterscreen, microsphere flow cytometry; stronger effect = higher value; hit rate 3.1% among 360,000; in the data active = fluorescence intensity above about 16000; inconclusive = no clear call, values can overlap the other calls
# VHR inh abs: VHR1 phosphatase inhibitors, primary screen, biochemical, absorbance, uHTS; Dual specificity protein phosphatase 3 (Homo sapiens), P51452; recombinant VHR phosphatase, pNPP absorbance; inhibition, % at 13.3 µM; hit rate 0.52% among 290,000; AID 1654, 2009; in the data active = inhibition above about 50%
# Target sequence (P51452 whole entry, looked up): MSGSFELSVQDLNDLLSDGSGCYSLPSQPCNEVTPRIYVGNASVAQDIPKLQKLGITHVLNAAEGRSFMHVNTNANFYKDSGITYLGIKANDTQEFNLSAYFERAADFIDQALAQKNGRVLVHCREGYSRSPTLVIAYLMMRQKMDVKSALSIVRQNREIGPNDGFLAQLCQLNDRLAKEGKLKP
# Anthrax LF inh2: Bacillus anthracis LF protease inhibitors, primary screen, biochemical, multiplex microsphere, MLPCN library. Lethal factor (Bacillus anthracis), P15917. hit rate 0.12% among 360,000. inhibition, % at 10 µM. multiplex microsphere protease cleavage assay; note: plate controls were buffer without enzyme for full effect and enzyme alone for no effect
# BoNT-A LC inh2: BoNT/A light chain protease inhibitors, primary screen, biochemical, flow cytometry, MLPCN library. Botulinum neurotoxin type A light chain protease (Clostridium botulinum A str. ATCC 3502). multiplex microsphere protease substrate cleavage. inhibition, % at 10 µM. hit rate 0.17% among 360,000. AID 588499, 2011; note: plate controls were buffer without enzyme for full effect and enzyme alone for no effect
# BoNT-F LC inh: BoNT/F light chain protease inhibitors, primary screen, biochemical, flow cytometry, MLPCN library; Botulinum neurotoxin type F light chain protease (Clostridium botulinum); Multiplex microsphere protease cleavage assay; inhibition, % at 10 µM; hit rate 0.22% among 360,000; AID 588497, 2011; in the data active = inhibition above about 35%, passing the limit was not always enough; inconclusive = no clear call, values can overlap the other calls; note: plate controls were buffer without enzyme for full effect and enzyme alone for no effect
# MazF activator: activators of E. coli MazEF toxin-antitoxin RNase, primary screen, biochemical, fluorescence, uHTS. activation, % at 20 µM. FAM/BHQ RNA-DNA oligo cleavage fluorescence, 5 h. hit rate 0.32% among 350,000. AID 504720, 2011. Endoribonuclease toxin MazF (Escherichia coli (strain K12)), P0AE70; in the data active = activation above about 50%
# Target sequence (P0AE70 whole entry, looked up): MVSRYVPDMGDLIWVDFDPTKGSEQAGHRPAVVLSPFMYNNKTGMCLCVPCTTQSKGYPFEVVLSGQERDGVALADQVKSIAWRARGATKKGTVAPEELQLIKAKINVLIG
# Active calls of the source: *; i = inactive; ? = inconclusive; . = not tested or not shown. Only some compounds are listed: those with a hit (about 4.1% of all), similar ones and a draw of the others. Cut-off read from the data, not from the text of the source, unless noted: active = inhibition above about 30%; inconclusive = no clear call, values can overlap the other calls; inactive = below that.
SMILES,Bead autofluor,VHR inh abs,Anthrax LF inh2,BoNT-A LC inh2,BoNT-F LC inh,MazF activator
COC(=O)c1ccc(C(=O)OC)c(NC(=O)CN2CCCCC2)c1,2051,8,0,0,-3,2
O=C(O)c1cc(NN=C2CCN(Cc3ccccc3)CC2)ccc1Cl,6123,20,-5,7,42*,1
CCOC(=O)C1CCCN(C(=O)C2CCN(S(=O)(=O)c3ccc4ccccc4c3)CC2)C1 (stereo not drawn),6128,16,-3,-1,-8,4
Cc1ccc(CC2C(=O)N(c3cc(C)ccc3C)C(=O)C2C)cc1 (stereo not drawn),3548,9,11,1,30,-3
Cc1cccc2cc(C#N)c(NCCNC(=O)c3ccccc3)nc12,4034,.,-1,1,4,8
CCOc1ccc2ccccc2c1/C=N/NC(=O)CNC(=O)C(c1ccccc1)c1ccccc1,2229,52*,-2,0,-5,-7
C#CCSc1nnc(-c2cccc3ccccc23)o1,16238*,.,-4,0,0,0
COc1ccc(NC(=O)C(=O)NCC2CCCN2S(=O)(=O)c2cccs2)cc1 (stereo not drawn),.,.,.,.,.,-1
CCOc1ccccc1N1CCN(C(=O)c2cccs2)CC1,3463,14,-5,-1,-6,-2
COC(=O)c1c(NC(=O)COC(=O)c2ccc(Cl)nc2)sc(C)c1C,8960,.,-1,-8,-12,-40
Cc1c(C(=O)NCc2cccs2)oc2ccccc12,23183*,32,-3,0,-1,-4
CCOc1nc(NCCc2ccc(OC)c(OC)c2)nc(N2CCN(c3ccc(OC)cc3)CC2)n1,23445*,39,-2,-1,-1,10
Cc1oc(-c2ccccc2F)nc1CN1CCC(C(=O)NCc2cccnc2)CC1,20391*,-2,-1,1,1,1
CC1=C(C(=O)Nc2cc(C)ccc2C)C(c2cccs2)NC(=S)N1 (stereo not drawn),21275*,5,0,-5,-6,3
CN(C)CCN(Cc1ccccc1)C(c1ccnc2ccccc12)c1nnnn1-c1ccc2c(c1)OCCO2 (stereo not drawn),5899,.,6,0,-3,.
CC1CCN(C(=O)CSc2nnc3ccc(-c4cccnc4)nn23)CC1,4427,.,0,4,2,2
COc1ccccc1N1CCN(Cc2ccccc2Cl)CC1,23767*,8,-9,-3,-7,-1
Cc1nc(N)nc(N(C)c2ccccc2)c1Br,3440,.,6,0,-2,-2
C(=N\N1CCN(c2ccccc2)CC1)/c1ccccc1,3893,26,-11,0,-5,3
O=C(c1ccc(F)cc1)N1CCC(N2CCCCCC2)CC1,16826*,10,-3,0,-4,-10
Cc1ccc(NC(=C(C#N)C#N)c2ccccc2)cc1,3792,.,-2,1,2,6
CSc1ccc(NC(=O)N2CCN(c3nc4ccccc4s3)CC2)cc1,21539*,63,-4,?,-10,2
CC1Sc2ccc(S(=O)(=O)CCC(=O)N3CCN(c4ccccc4F)CC3)cc2NC1=O (stereo not drawn),5499,11,-1,0,-3,8
O=C(NCc1cccnc1)c1cc2ccccc2oc1=O,22899*,12,-1,1,1,2
CCOC(=O)c1ccc(-c2ccc(-c3cc(=O)oc4cc(OC)c(OC)c(OC)c34)cc2)cc1,3109,.,-4,0,3,0
SMILES,Bead autofluor,VHR inh abs,Anthrax LF inh2,BoNT-A LC inh2,BoNT-F LC inh,MazF activator
C/C(N)=C(/C#N)C(=O)CSc1nnc(-c2ccccc2Br)o1,4690,31,-5,-1,-21,5
COc1ccc(/C=N/NC(=O)CSc2ccccc2)cc1OC,2073,-2,1,0,0,1
CN(CC(=O)Nc1ccc(F)cc1)C(=O)c1ccc(N2C(=O)CCC2=O)cc1,?,.,0,1,3,-5
CCc1nc(SCc2cc(Cl)ccc2OC)n[nH]1,17236*,-5,0,-4,-8,7
N/C(CN1CCCC1=O)=N\O,24371*,-13,0,-4,-4,2
COC(=O)c1cn(C)c2ccc(S(=O)(=O)N3CCCC3)cc2c1=O,20045*,.,-5,2,1,6
Cc1cc(C)cc(CC2CC(=O)N(c3ccc4c(c3)OCCO4)C2=O)c1 (stereo not drawn),6155,7,3,-1,-3,-6
O=S(=O)(c1ccc(NCCOc2ccccc2)nc1)N1CCCC1,4234,.,7,0,4,7
O=C1NCC(CN(c2ccccc2)c2ccccc2)O1 (stereo not drawn),19299*,-29,-3,3,4,0
COc1ccc(C(=O)Nn2cc3c(c2-c2ccccc2)c(=O)n(C)c(=O)n3C)cc1,20615*,8,-1,0,1,-4
COc1ccc(N(CC(O)CN2CCCCC2)S(=O)(=O)c2ccc(C)cc2)cc1 (stereo not drawn),20804*,10,-13,?,4,0
Cc1noc(C)c1C(=O)OCC(=O)c1c[nH]c2ccccc12,14479,18,53*,47*,22,10
CCOC(=O)c1c(C)oc2cc(Br)c(OC)cc12,25149*,15,-1,-3,-4,7
COC(=O)c1cccc(COC(=O)CNC(=O)c2ccco2)c1,20436*,11,-1,-3,0,8
Cc1ccc(C2(c3ccc(C)cc3)CC2C(=O)NC(C)C)cc1 (stereo not drawn),3797,-1,-18,-2,14,-1
C=CCn1c(SCC(=O)c2cc(C)n(CC3CCCO3)c2C)nnc1-c1ccccc1 (stereo not drawn),3910,15,-5,-1,9,-2
CC1=C(CC(=O)c2ccccc2)C(=O)c2ccccc2C1=O,18823*,23,-2,?,7,5
CC(=O)c1c(C(C)=O)c(C)n(NC(=O)c2cccnc2)c1C,8128,21,0,-1,-3,3
CN(C)CCCNC1=CC(=O)OC12CCCCC2,3181,0,-1,-2,4,-4
CC(C)(C)c1ccc(S(=O)(=O)NC(=O)C2(C)CCN2C(=O)C2CCCCC2)cc1 (stereo not drawn),2834,.,-4,0,7,.
O=C(O)CC1(CC(=O)N2CCOCC2)CCCC1,4035,20,13,-4,-14,3
CCn1cc(C(=O)NCCN(C)CCc2ccccc2)c(=O)c2cc(S(=O)(=O)N(C)C)ccc21,22712*,13,-2,-1,-3,-15
Cc1ccc(-c2cc(C(=O)Nc3ccc(S(=O)(=O)Nc4onc(C)c4C)cc3)c3ccccc3n2)cc1,4265,54*,-4,-2,0,1
